CYP2C9 inh = human CYP2C9 inhibition; CYP2C9 Supersomes, luciferin-H conversion, luminescence; inhibition, % at 5 µM; actives 20% (n = 96,000);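 active means blocking of liver enzyme CYP2C9 beyond about 50% at 5 µM, limit read from the data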
CYP2C19 act = activators of human cytochrome P450 2C19. P33261. recombinant CYP2C19, luciferin-H EGE luminescence; hits give high values; 0 = fully inhibited enzyme, 1 = untreated enzyme. activation factor at 5 µM. 96,000 tested, under 10 active;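 active means activation factor of at least 2 at 5 µM in the primary screen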
Target sequence (P33261 whole entry, looked up): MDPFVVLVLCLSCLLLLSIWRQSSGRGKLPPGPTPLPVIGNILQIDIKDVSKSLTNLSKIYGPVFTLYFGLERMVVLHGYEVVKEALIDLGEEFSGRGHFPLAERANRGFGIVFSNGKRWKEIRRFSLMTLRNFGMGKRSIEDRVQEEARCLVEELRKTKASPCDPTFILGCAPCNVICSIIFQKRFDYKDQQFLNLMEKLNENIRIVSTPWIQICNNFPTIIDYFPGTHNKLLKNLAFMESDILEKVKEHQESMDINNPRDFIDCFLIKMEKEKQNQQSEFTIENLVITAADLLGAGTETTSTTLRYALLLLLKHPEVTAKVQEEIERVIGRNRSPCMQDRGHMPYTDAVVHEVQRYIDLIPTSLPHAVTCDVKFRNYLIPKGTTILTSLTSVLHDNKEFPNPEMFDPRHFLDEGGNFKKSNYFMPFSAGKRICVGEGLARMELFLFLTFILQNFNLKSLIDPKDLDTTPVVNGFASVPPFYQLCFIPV
CYP2C9 act = increases human cytochrome P450 2C9 activity | AID 1024 | P11712 | actives 1.4% (n = 96,000) | activation factor at 5 µM | recombinant CYP2C9, luciferin-H conversion, luminescence; hits give high values; factor 1 = untreated enzyme, 0 = blocked;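 active means activation factor of 2 or more for CYP2C9 at a 5 µM dose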
CYP2C19 inhib = inhibitors of human CYP2C19; P33261; CYP2C19 Supersomes, luciferin-H EGE luminescence, 30 min; inhibition, % at 5 µM; actives 21% (n = 96,000);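 active means CYP2C19 inhibition above a set limit at 5 µM in the primary screen, cut at about 50% in these data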
Measles CPE = protection of cells from measles virus. Measles virus-infected cells, CPE protection, absorbance. protection (pct of control), % at 4 µM. actives 1.5% (n = 140,000); in the data active means protection mostly above about 24%, no sharp cut-off; inactive means mostly below about 26%
Of the large screens only hits and unclear results are named; the others gave an inactive call. Rows were chosen to be rich in hits. Some 22% of all compounds tested hit in one or more screens of this group.

CCn1c(C(=O)N2CCC(Cc3ccccc3)CC2)cc2sccc21	CYP2C9 inh 57.7, CYP2C19 inhib 59.3
CCOc1cc(S(=O)(=O)n2c(C)nc3ccccc32)ccc1F	CYP2C9 inh 86, CYP2C19 inhib 99
Cn1cccc1Cc1nnc(SCC(=O)Nc2ccc3c(c2)OCCO3)n1-c1ccc(F)cc1	none
O=S(=O)(Nc1nccs1)c1ccc(Cl)cc1	CYP2C9 inh 50
COc1cc(NS(=O)(=O)c2ccc(F)cc2)c(OC)cc1NC(C)=O	CYP2C9 inh 67, CYP2C19 inhib 99
COc1ccc(CNC(=O)NCc2ccc(OC)c(OC)c2)cc1OC	none
Oc1ccccc1C=Nc1ccccc1-c1nc2ccccc2[nH]1	Measles CPE 58 (no result: CYP2C9 inh, CYP2C19 act, CYP2C9 act, CYP2C19 inhib)
COc1cccc(-c2nc(-c3ccccc3)no2)c1	none
CC(C)C(C(=O)OCC(=O)c1ccc2c(c1)NC(=O)CO2)N1C(=O)c2ccccc2C1=O (stereo not drawn)	none
CCOC(=O)c1c(/N=C/c2cc([N+](=O)[O-])ccc2O)sc(C)c1C	none (no result: CYP2C9 inh, CYP2C19 act, CYP2C9 act, CYP2C19 inhib)
CCn1c(C(Cc2ccccc2)NC(=O)COC)nc2ccccc21 (stereo not drawn)	CYP2C19 inhib 81
CCCS(=O)(=O)c1c(S(=O)(=O)CCC)c2ccccn2c1C(=O)OC	CYP2C9 inh 52
Cc1ccc(NC(=O)c2oc3ccccc3c2NC(=O)c2ccc3c(c2)OCO3)cc1	CYP2C9 inh 50.7
Cc1ccc(Nc2ccccc2)cc1	none (no result: CYP2C9 inh, CYP2C19 act, CYP2C9 act, CYP2C19 inhib)
C=C(C)CN(CC)c1nc(N)c(C#N)c(CC#N)c1C#N	none
CCOc1ccccc1CNn1nnnc1N	none (no result: CYP2C9 inh, CYP2C19 act, CYP2C9 act, CYP2C19 inhib)
CCn1c(=O)cc(SCC(=O)N2CCN(C(=O)c3ccco3)CC2)c2ccccc21	none
CCOC(=O)c1cc2occc2n1CC(=O)N1CCCc2ccccc21	CYP2C9 inh 87, CYP2C19 inhib 96
O=c1cnc2ccccc2n1CC1CCCCC1	CYP2C19 inhib 95.8
CCOC(=O)c1ccc(-n2ccnc2)c(NC(=O)c2ccc(Cl)cc2)c1	none (no result: CYP2C9 inh, CYP2C19 act, CYP2C9 act, CYP2C19 inhib)
CCOC(=O)C1CCN(c2nc3ccccc3nc2C(C#N)C(=O)OC(C)COC)CC1 (stereo not drawn)	CYP2C9 inh 63, CYP2C19 inhib 61
Cc1ccc(C(=O)O/N=C/c2c(Cl)n(C)c3ccccc23)cc1	none
O=C(O)CCC(=O)Nc1ccc(S(=O)(=O)Nc2nccs2)cc1	none (no result: CYP2C9 inh, CYP2C19 act, CYP2C9 act, CYP2C19 inhib)
COc1ccc(S(=O)(=O)N2CCN(CCC(=O)Nc3ccccc3F)CC2)cc1	CYP2C9 inh 94, CYP2C19 inhib 87
CCOC(=O)c1cnn(CCOC(=O)c2ccccc2)c1NC(=O)c1ccccc1	none (no result: CYP2C9 inh, CYP2C19 act, CYP2C9 act, CYP2C19 inhib)
CCOc1ccc(Cl)cc1CSc1ncn[nH]1	none (no result: CYP2C9 inh, CYP2C19 act, CYP2C9 act, CYP2C19 inhib)
COc1ccc2nc(SCc3nc(N)nc(Nc4ccccc4)n3)[nH]c2c1	CYP2C9 inh 98, CYP2C19 inhib 81
CSc1ccc(N2CCN(CCCNC(=O)Nc3ccccc3F)CC2)cc1	none
O=C(Nc1cccc(-c2nc3cccnc3s2)c1)C1c2ccccc2Oc2ccccc21	none (no result: CYP2C9 inh, CYP2C19 act, CYP2C9 act, CYP2C19 inhib)
O=[N+]([O-])c1cc(-c2nc(-c3ccncc3)no2)ccc1Cl	none (no result: CYP2C9 inh, CYP2C19 act, CYP2C9 act, CYP2C19 inhib)
NS(=O)(=O)c1ccc(NCc2ccccc2OCc2ccccc2F)cc1	CYP2C9 inh 75
COc1ccc(NC(=O)CCN2CCN(S(=O)(=O)c3cc(Cl)ccc3Cl)CC2)cc1	CYP2C19 inhib 91.1
CCN1CCCC1CN(Cc1cc2ccc(C)cc2[nH]c1=O)C(=S)Nc1cccc(OC)c1 (stereo not drawn)	none (no result: CYP2C9 inh, CYP2C19 act, CYP2C9 act, CYP2C19 inhib)
Nc1nnc(SCC(=O)OCc2ccccc2)s1	none (no result: CYP2C9 inh, CYP2C19 act, CYP2C9 act, CYP2C19 inhib)
COc1ccc(-c2noc(CSc3nnc(Cc4ccccc4)n3-c3ccc(Cl)cc3)n2)cc1	CYP2C9 inh 80, CYP2C19 inhib 87
COc1ccccc1NS(=O)(=O)c1cc(C)ccc1C	CYP2C19 inhib 79.5
O=C(Cc1ccccc1)Nn1c(-c2ccccc2)nc2ccccc2c1=O	none (no result: CYP2C9 inh, CYP2C19 act, CYP2C9 act, CYP2C19 inhib)
CCOc1ccc(S(=O)(=O)N(C)c2ccc(OCC(=O)NCc3ccco3)cc2)cc1	CYP2C9 inh 100, CYP2C19 inhib 86
CCCCNS(=O)(=O)/C=C/c1ccccc1	none (no result: CYP2C9 inh, CYP2C19 act, CYP2C9 act, CYP2C19 inhib)
COc1ccc(Cl)cc1NS(=O)(=O)c1cc(Cl)ccc1OC	none
CC(C)OCCCn1c(=S)[nH]c2cc3c(cc2c1=O)OCO3	none
O=S(=O)(NC1CC1)c1cccc(S(=O)(=O)N2CCCC2)c1	CYP2C19 inhib 82
COc1ccc(OC)c(N(CC(N)=O)S(=O)(=O)c2ccc(OC)c(OC)c2)c1	CYP2C19 inhib 78
O=c1[nH]c2ccccc2n1CCC1CCCCC1	CYP2C9 inh 56.2, CYP2C19 inhib 92.6
COc1ccc(-n2c(Cn3nnc4ccccc43)n[nH]c2=S)cc1	none (no result: CYP2C9 inh, CYP2C19 act, CYP2C9 act, CYP2C19 inhib)
Cc1oc(-c2ccccc2)nc1CS(=O)CC(=O)N1CCc2ccccc2C1 (stereo not drawn)	CYP2C9 inh 68, CYP2C19 inhib 61
O=C(NCc1ccco1)c1cc(-c2ccco2)on1	Measles CPE 85.2
CC(NC(=O)c1cccs1)c1nnc(SCc2ccc(Cl)cc2Cl)n1C (stereo not drawn)	none (no result: CYP2C9 inh, CYP2C19 act, CYP2C9 act, CYP2C19 inhib)
CNC(=O)C(Sc1ccccc1)c1ccccc1 (stereo not drawn)	CYP2C19 inhib 91
Cc1cccc(Cc2c(C)nc3c(C(=O)N4CCN(Cc5ccc6c(c5)OCO6)CC4)cnn3c2C)c1	CYP2C9 inh 76, CYP2C19 inhib 93
CCOC(=O)c1c(NC(=O)Cn2nc([N+](=O)[O-])c(Br)c2C)sc2c1CCC(C)C2 (stereo not drawn)	none
CCOC(=O)c1c(NC2OC(=O)c3c2ccc(OC)c3OC)sc(C(=O)OC(C)(C)C)c1C (stereo not drawn)	none (no result: CYP2C9 inh, CYP2C19 act, CYP2C9 act, CYP2C19 inhib)
COc1cc2c(cc1OC)CN(S(=O)(=O)c1ccc3c(c1)OCCO3)CC2	CYP2C19 inhib 95
CN(C)c1ccc(/C=C/C(=O)c2cccc(Br)c2)cc1	CYP2C19 inhib 92.9
Cc1ccccc1C(=O)O/N=C1\CCS(=O)(=O)c2sccc21	none
COc1ccc(C(=O)NC(C(=O)NCC(=O)Nc2c(C)cccc2C)C(C)C)cc1 (stereo not drawn)	none (no result: CYP2C9 inh, CYP2C19 act, CYP2C9 act, CYP2C19 inhib)
CCOC(=O)c1c(NC(=O)CN2C(=O)c3ccccc3C2=O)sc(Cc2ccc3c(c2)OCO3)c1C	none (no result: CYP2C9 inh, CYP2C19 act, CYP2C9 act, CYP2C19 inhib)
O=C(OCc1ccc(Cl)cc1Cl)c1cccnc1Cl	CYP2C19 inhib 74.3
Clc1ccc(NCc2nnc3n2CCCCC3)cc1	CYP2C19 inhib 55
Cc1ccc(C(=O)Nc2ccc(S(=O)(=O)N3CCN(C)CC3)cc2)o1	none
CCC(C)NS(=O)(=O)c1ccc(OCC(=O)NCc2ccco2)cc1 (stereo not drawn)	none
O=C(CSc1nnc(NC(=O)c2ccc(S(=O)(=O)N3CCOCC3)cc2)s1)Nc1ccccc1C(F)(F)F	none (no result: CYP2C9 inh, CYP2C19 act, CYP2C9 act, CYP2C19 inhib)
COc1ccc(-n2nnnc2-c2cnc(N3CCCC3)nc2C(F)(F)F)cc1	CYP2C9 inh 64, CYP2C19 inhib 88
CCOC(=O)C1=C(CC)NC2=C(C(=O)CCC2)C1c1ccc(OC)c(OC)c1 (stereo not drawn)	CYP2C19 inhib 50
CCCCC(CCC(=O)Nc1nccs1)C(=O)O (stereo not drawn)	none
O=C(COC(=O)/C=C/c1nc2ccccc2s1)Nc1cccc(Cl)c1Cl	none (no result: CYP2C9 inh, CYP2C19 act, CYP2C9 act, CYP2C19 inhib)
CCN(CC)C(=O)C(Cc1ccccc1)N1C(=O)c2ccccc2C1=O (stereo not drawn)	CYP2C9 inh 53, CYP2C19 inhib 67
